Results reported in PubChem BioAssay (Tox21).
Inconclusive results are not listed. A call without a number means that no potency is given here. A number with no mark means an inactive call. Calls of active or inactive are those of the source. Unless noted, the call rests on the fitted dose curve; in most records, active means well fitted curve in the direction sought with a large enough effect in the repeat runs; inconclusive means weak or mixed curves; inactive means no such curve, though single readings can be large; an effect the other way counts as inactive or inconclusive.

Tests used:
[1] = qHTS assay to identify small molecule agonists of the peroxisome proliferator-activated receptor delta (PPARd) signaling pathway - cell viability counter screen (AID 743211); further: nearly all actives have a fitted effect of over 55% in size
Outline: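 Following 5 h plating at 37 C and 5% CO2, PPARd UAS-bla HEK293H cells took up test compounds for 17 h. Viability was quantified by luminescence 30 min after CellTiter-Glo addition at room temperature.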

[2] = target: Peroxisome proliferator-activated receptor delta (Homo sapiens) (UniProt Q03181); experiment: qHTS assay to identify small molecule agonists of the peroxisome proliferator-activated receptor delta (PPARd) signaling pathway (AID 743212; calls by dose curve)
Outline: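 A PPARd-bla HEK293H line with beta-lactamase under an Upstream Activator Sequence is treated with compounds at 37 C. Substrate loading for 2 h at room temperature precedes the fluorescence measurement.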

[3] = qHTS assay to identify small molecule antagonists of the peroxisome proliferator-activated receptor delta (PPARd) signaling pathway - cell viability counter screen (AID 743213); further: nearly all actives have a fitted effect of over 50% in size
Outline: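 Cytotoxicity counter screen: CellTiter-Glo luminescence read 30 min after addition, in the same wells as the reporter assay. There, PPARd UAS-bla HEK293H cells (3000/well) were treated 17 h at 37 C with compound and 300 nM L165041.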

[4] = target: Peroxisome proliferator-activated receptor delta (Homo sapiens) (UniProt Q03181); experiment: qHTS assay to identify small molecule antagonists of the peroxisome proliferator-activated receptor delta (PPARd) signaling pathway (AID 743215; active means well fitted inhibition curve with a large enough effect in the signal ratio in the repeat runs, not every such curve was filed as active; the % refers to the signal ratio;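 further: cells stimulated with agonist L165041 at 300 nM final during compound exposure; series mostly up to about 62 µM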)
Outline: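 Read-out is beta-lactamase FRET fluorescence, measured 2 h after substrate addition at room temperature. Beforehand, UAS-bla HEK293H cells carrying the PPARd reporter were exposed to compounds with L165041 at 300 nM final for 17 h at 37 C.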

[5] = qHTS assay to identify small molecule agonists of the farnesoid-X-receptor (FXR) signaling pathway - cell viability counter screen (AID 743218); further: nearly all actives have a fitted effect of over 45% in size
Outline: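 HEK 293T FXR-bla cells; 5 h pre-incubation, 16 h compound exposure at 37 C; LiveBLAzer substrate 2 h RT, then CellTiter-Glo 30 min RT, luminescence.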

[6] = target: Bile acid receptor (Homo sapiens) (UniProt Q96RI1); experiment: qHTS assay to identify small molecule agonists of the farnesoid-X-receptor (FXR) signaling pathway (AID 743220; active means well fitted activation curve with a large enough effect in the signal ratio in the repeat runs, not every such curve was filed as active; the % refers to the signal ratio)
Outline: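 Beta-lactamase reporter under UAS control in GeneBLAzer FXR HEK 293T cells (5000/well) measured with LiveBLAzer FRET substrate after 2 h at room temperature. Compound exposure lasted 16 h at 37C.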

[7] = qHTS assay to identify small molecule antagonists of the farnesoid-X-receptor (FXR) signaling pathway - cell viability counter screen (AID 743221; active means well fitted cell-killing curve with a large enough effect in the repeat runs, not every such curve was filed as active; further: nearly all actives have a fitted effect of over 50% in size)
Outline: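 Compound effects on cell number were measured as CellTiter-Glo luminescence in HEK 293T cells expressing FXR-UAS-bla, after 16 h at 37 C with 50 uM CDCA (final).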

[8] = target: Vitamin D3 receptor (Homo sapiens) (UniProt P11473); experiment: qHTS assay to identify small molecule agonists of the vitamin D receptor (VDR) signaling pathway (AID 743222; calls by dose curve)
Outline: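 VDR-bla cells, 2,000/well; 4 h preincubation 37C; cpd (DMSO) 16 h; LiveBLAzer B/G substrate 2 h RT; fluorescence intensity read.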

[9] = target: Vitamin D3 receptor (Homo sapiens) (UniProt P11473); experiment: qHTS assay to identify small molecule antagonists of the vitamin D receptor (VDR) signaling pathway (AID 743223; active means well fitted inhibition curve with a large enough effect in the signal ratio in the repeat runs, not every such curve was filed as active; the % refers to the signal ratio)
Outline: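 Beta-lactamase activity in VDR-bla cells is measured by FRET substrate fluorescence (2 h, room temperature) after cells spend 16 h at 37C with test compound and 3 nM final 1alpha,25-dihydroxyvitamin D3.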

[10] = qHTS assay to identify small molecule agonists of the vitamin D receptor (VDR) signaling pathway - cell viability counter screen (AID 743224); further: series mostly up to about 63 µM; nearly all actives have a fitted effect of over 50% in size
Outline: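 Luminescence from CellTiter-Glo, read after 30 min at room temperature, reports viability of VDR-bla cells treated with compounds for 16 h at 37C in the wells used for the beta-lactamase FRET read.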

[11] = qHTS assay to identify small molecule antagonists of the vitamin D receptor (VDR) signaling pathway - cell viability counter screen (AID 743225); further: nearly all actives have a fitted effect of over 50% in size
Outline: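 In this counter screen, VDR-bla HEK 293T cells receive test compound plus 3 nM final calcitriol for 16 h at 37C. Room-temperature steps of 2 h with the beta-lactamase substrate, then 30 min with CellTiter-Glo, precede the luminescence read.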

[12] = qHTS assay to identify small molecule agonists of the NFkB signaling pathway (AID 1159509; active means well fitted curve in the direction sought with a large enough effect in the signal ratio in the repeat runs, not every such curve was filed as active; the % refers to the signal ratio; further: series mostly up to about 61 µM)
Outline: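 ME-180 NFkB-bla, 2,000 cells/well, overnight plating; cpd pinned in DMSO, 5 h 37 C; B/G FRET substrate 1.5 h RT; ex 405, em 460/530 nm.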

[13] = qHTS assay to identify small molecule agonists of the NFkB signaling pathway - cell viability counter screen (AID 1159515; calls by dose curve; further: series mostly up to about 61 µM; nearly all actives have a fitted effect of over 55% in size)
Outline: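 Luminescence from CellTiter-Glo (30 min, room temperature) gives viability, measured in the same wells as the beta-lactamase reporter read. Cells were NFkB-bla ME-180, 2,000 per well, treated 5 hr with compounds.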

[14] = qHTS assay to identify small molecule agonists of the endoplasmic reticulum stress response signaling pathway (AID 1159516; active means well fitted activation curve with a large enough effect in the signal ratio in the repeat runs, not every such curve was filed as active; the % refers to the signal ratio)
Outline: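 Read-out is beta-lactamase cleavage of a FRET substrate (405 nm excitation; 460 and 530 nm emissions) in ESRE-bla HeLa cells after a 5 hr compound exposure at 37 C. Substrate incubation ran 2 hr at room temperature.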

[15] = qHTS assay to identify small molecule agonists of the endoplasmic reticulum stress response signaling pathway - cell viability counter screen (AID 1159517; calls by dose curve)
Outline: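 CellTiter-Glo was added to wells already read for beta-lactamase FRET, and luminescence was recorded 30 min later. Cells: ESRE-bla HeLa, 1,500 per well, compound exposure 5 hr at 37 C.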

[16] = qHTS assay to identify small molecule antagonists of the retinoid-related orphan receptor gamma (ROR-gamma) signaling pathway - cell viability counter screen (AID 1159520); further: nearly all actives have a fitted effect of over 50% in size
Outline: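 Tet-on ROR gamma CHO cells (1,000/well) were plated 4 hr, given compounds in DMSO for 2 hr at 37 C, then induced with 1 uM final doxycycline for 16 hr. Viability was read as ATP by CellTiter-Glo luminescence after 30 min.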

[17] = qHTS assay to identify small molecule agonists of the AP-1 signaling pathway - cell viability counter screen (AID 1159525; calls by dose curve; further: nearly all actives have a fitted effect of over 55% in size)
Outline: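 ME-180 AP-1-bla, 2500 cells/well, Opti-MEM + 0.5% dialyzed FBS; overnight 37 °C; cpd 15-pt titration, 5 h 37 °C; CellTiter-Glo 30 min RT; luminescence read; normalised to TOAB and DMSO controls.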

[18] = qHTS assay to identify small molecule agonists of the AP-1 signaling pathway (AID 1159526; calls by dose curve)
[19] = target: Nuclear receptor ROR-gamma (Homo sapiens) (UniProt P51449); experiment: qHTS assay to identify small molecule antagonists of the retinoid-related orphan receptor gamma (ROR-gamma) signaling pathway (AID 1159521; further: nearly all actives have a fitted effect of over 50% in size; further: potency means the concentration at half of the fitted maximal effect)
Outline: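 Screening format: cell-based luciferase reporter in CHO cells with doxycycline-inducible RORγ. Compound pre-exposure lasts 2 h, doxycycline is 1 uM final, induction runs 16 h at 37 C, and ONE-Glo luminescence is read.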

[20] = target: Bile acid receptor (Homo sapiens) (UniProt Q96RI1); experiment: qHTS assay to identify small molecule antagonists of the farnesoid-X-receptor (FXR) signaling pathway (AID 743217; active means well fitted inhibition curve with a large enough effect in the signal ratio in the repeat runs, not every such curve was filed as active; the % refers to the signal ratio)
Outline: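 HEK 293T FXR-UAS-bla, 5000 cells/well; compound + CDCA 50 uM final; 16 h, 37 °C; B/G FRET substrate 2 h RT; fluorescence.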

Chain of Peroxisome proliferator-activated receptor delta (Homo sapiens) (Q03181 whole entry, looked up): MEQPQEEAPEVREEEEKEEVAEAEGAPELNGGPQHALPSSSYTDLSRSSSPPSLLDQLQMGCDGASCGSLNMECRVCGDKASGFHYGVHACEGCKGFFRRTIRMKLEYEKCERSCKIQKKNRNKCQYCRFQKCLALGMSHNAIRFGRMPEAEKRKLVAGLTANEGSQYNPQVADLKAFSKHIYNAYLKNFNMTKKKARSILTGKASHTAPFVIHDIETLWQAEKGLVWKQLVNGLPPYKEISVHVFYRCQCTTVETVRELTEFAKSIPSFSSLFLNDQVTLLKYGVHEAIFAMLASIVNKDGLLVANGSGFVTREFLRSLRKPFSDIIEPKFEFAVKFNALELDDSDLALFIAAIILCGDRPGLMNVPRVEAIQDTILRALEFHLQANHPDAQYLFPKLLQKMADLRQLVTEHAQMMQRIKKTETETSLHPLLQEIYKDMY
Chain of Bile acid receptor (Homo sapiens) (Q96RI1 whole entry, looked up): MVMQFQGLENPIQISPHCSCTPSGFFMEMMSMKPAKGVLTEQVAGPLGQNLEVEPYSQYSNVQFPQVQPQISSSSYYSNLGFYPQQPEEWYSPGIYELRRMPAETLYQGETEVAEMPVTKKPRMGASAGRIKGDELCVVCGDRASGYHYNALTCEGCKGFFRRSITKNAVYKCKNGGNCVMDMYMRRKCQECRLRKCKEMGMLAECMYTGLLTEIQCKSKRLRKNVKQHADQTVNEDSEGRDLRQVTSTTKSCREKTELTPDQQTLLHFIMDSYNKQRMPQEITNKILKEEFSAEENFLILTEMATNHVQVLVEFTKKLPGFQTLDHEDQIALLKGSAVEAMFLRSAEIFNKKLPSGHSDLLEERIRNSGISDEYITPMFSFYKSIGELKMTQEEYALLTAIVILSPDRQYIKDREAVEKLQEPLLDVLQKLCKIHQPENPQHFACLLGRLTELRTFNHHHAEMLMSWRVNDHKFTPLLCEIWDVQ
Chain of Vitamin D3 receptor (Homo sapiens) (P11473 whole entry, looked up): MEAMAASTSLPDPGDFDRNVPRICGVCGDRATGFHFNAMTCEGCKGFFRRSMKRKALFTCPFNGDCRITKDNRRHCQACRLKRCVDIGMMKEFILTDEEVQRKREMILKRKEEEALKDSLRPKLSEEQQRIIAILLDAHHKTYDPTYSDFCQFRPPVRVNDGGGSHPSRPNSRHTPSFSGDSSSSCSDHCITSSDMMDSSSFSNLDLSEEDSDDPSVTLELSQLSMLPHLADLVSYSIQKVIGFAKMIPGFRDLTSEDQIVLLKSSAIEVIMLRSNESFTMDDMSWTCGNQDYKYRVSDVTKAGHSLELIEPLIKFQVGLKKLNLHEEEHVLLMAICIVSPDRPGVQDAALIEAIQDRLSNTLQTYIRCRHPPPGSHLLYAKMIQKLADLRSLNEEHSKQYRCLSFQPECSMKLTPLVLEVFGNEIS

| Structure (SMILES) | Potency [1] | outcome [2] | Potency [3] | outcome [4] | Potency [5] | outcome [6] | outcome [7] | outcome [8] | outcome [9] | Potency [10] | Potency [11] | outcome [12] | outcome [13] | outcome [14] | outcome [15] | Potency [16] | outcome [17] | Potency [18] | Potency [19] | outcome [20] |
| --- | --- | --- | --- | --- | --- | --- | --- | --- | --- | --- | --- | --- | --- | --- | --- | --- | --- | --- | --- | --- |
| O=C1C=CC(=O)O1 | inactive | inactive | inactive | inactive | inactive | inactive | inactive | inactive | inactive | inactive | inactive | inactive | inactive | inactive | inactive | inactive | inactive | inactive |  |  |
| CC(C)O |  | inactive |  |  | inactive | inactive |  |  | inactive |  | inactive | inactive | inactive | inactive | inactive | inactive |  |  | 65.6 µM (active) |  |
| FC(F)(F)C(Cl)(Cl)Cl | inactive | inactive | inactive | inactive | inactive | inactive | inactive |  |  | inactive | inactive | inactive | inactive | inactive | inactive | inactive | inactive | inactive |  | inactive |
| NS(=O)(=O)c1cc(-c2nn[nH]n2)c(NCc2cccs2)cc1Cl |  | inactive | inactive | inactive | inactive |  | inactive |  | inactive | inactive | inactive | inactive | inactive | inactive | inactive | inactive |  | inactive | inactive |  |
| ClC(Cl)Cl | inactive |  | inactive |  | inactive | inactive |  |  | inactive | inactive | inactive | inactive | inactive | inactive | inactive | inactive |  |  | 48.2 µM (active) |  |
| CCCCNC(=S)NCCCC |  |  | inactive |  | inactive |  | inactive |  | inactive |  | inactive | inactive | inactive | inactive | inactive | inactive | inactive |  | inactive |  |
| CCN(O)CC | inactive | inactive |  | inactive | inactive |  |  |  | inactive | inactive | inactive | inactive | inactive | inactive | inactive | inactive |  |  | inactive |  |
| COc1ccc(S(=O)(=O)Nc2nnc(CC(C)C)s2)cc1 | inactive | inactive | inactive |  |  |  | inactive |  |  | inactive | inactive | inactive | inactive | inactive | inactive | inactive |  | inactive | inactive |  |
| COc1cc(N)c(Cl)cc1C(=O)NC1CCN(Cc2ccccc2)CC1 | inactive | inactive | inactive | inactive | inactive | inactive |  | inactive | inactive | inactive | inactive | inactive | inactive | inactive | inactive | inactive | inactive | inactive |  | inactive |
